From the supplement of paper PMC11001985
Unmarked numbers belong to inactive results.

Compound: C#CCNC(=O)CCSSCCC(=O)NCCc1ccc(C=O)c(C=O)c1
Experiment: lysine labeling ratio R10:1 (500 µM / 50 µM probe), SILAC-ABPP in living cells; higher = lower intrinsic lysine reactivity toward the probe, active = 2 or less
Conditions: HeLa; probe concentrations 500 vs 50 µM
Description: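 Living HeLa cells (SILAC light/heavy) in PBS at room temperature were labeled with 50 µM versus 500 µM of the lysine-reactive, reductant-cleavable probe OPA-S-S-alkyne (SILAC labeling time not stated). Probe-modified peptides were CuAAC-biotinylated, captured on neutravidin and eluted with DTT/IAA, then quantified by LC-MS/MS. R = median peptide ratio per lysine (500/50 µM), combined over 3 forward and 3 reverse SILAC replicates. Ratios are capped at 20; R < 2 = hyper-reactive.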

UniProt Q14517, sequence (Q14517 whole entry): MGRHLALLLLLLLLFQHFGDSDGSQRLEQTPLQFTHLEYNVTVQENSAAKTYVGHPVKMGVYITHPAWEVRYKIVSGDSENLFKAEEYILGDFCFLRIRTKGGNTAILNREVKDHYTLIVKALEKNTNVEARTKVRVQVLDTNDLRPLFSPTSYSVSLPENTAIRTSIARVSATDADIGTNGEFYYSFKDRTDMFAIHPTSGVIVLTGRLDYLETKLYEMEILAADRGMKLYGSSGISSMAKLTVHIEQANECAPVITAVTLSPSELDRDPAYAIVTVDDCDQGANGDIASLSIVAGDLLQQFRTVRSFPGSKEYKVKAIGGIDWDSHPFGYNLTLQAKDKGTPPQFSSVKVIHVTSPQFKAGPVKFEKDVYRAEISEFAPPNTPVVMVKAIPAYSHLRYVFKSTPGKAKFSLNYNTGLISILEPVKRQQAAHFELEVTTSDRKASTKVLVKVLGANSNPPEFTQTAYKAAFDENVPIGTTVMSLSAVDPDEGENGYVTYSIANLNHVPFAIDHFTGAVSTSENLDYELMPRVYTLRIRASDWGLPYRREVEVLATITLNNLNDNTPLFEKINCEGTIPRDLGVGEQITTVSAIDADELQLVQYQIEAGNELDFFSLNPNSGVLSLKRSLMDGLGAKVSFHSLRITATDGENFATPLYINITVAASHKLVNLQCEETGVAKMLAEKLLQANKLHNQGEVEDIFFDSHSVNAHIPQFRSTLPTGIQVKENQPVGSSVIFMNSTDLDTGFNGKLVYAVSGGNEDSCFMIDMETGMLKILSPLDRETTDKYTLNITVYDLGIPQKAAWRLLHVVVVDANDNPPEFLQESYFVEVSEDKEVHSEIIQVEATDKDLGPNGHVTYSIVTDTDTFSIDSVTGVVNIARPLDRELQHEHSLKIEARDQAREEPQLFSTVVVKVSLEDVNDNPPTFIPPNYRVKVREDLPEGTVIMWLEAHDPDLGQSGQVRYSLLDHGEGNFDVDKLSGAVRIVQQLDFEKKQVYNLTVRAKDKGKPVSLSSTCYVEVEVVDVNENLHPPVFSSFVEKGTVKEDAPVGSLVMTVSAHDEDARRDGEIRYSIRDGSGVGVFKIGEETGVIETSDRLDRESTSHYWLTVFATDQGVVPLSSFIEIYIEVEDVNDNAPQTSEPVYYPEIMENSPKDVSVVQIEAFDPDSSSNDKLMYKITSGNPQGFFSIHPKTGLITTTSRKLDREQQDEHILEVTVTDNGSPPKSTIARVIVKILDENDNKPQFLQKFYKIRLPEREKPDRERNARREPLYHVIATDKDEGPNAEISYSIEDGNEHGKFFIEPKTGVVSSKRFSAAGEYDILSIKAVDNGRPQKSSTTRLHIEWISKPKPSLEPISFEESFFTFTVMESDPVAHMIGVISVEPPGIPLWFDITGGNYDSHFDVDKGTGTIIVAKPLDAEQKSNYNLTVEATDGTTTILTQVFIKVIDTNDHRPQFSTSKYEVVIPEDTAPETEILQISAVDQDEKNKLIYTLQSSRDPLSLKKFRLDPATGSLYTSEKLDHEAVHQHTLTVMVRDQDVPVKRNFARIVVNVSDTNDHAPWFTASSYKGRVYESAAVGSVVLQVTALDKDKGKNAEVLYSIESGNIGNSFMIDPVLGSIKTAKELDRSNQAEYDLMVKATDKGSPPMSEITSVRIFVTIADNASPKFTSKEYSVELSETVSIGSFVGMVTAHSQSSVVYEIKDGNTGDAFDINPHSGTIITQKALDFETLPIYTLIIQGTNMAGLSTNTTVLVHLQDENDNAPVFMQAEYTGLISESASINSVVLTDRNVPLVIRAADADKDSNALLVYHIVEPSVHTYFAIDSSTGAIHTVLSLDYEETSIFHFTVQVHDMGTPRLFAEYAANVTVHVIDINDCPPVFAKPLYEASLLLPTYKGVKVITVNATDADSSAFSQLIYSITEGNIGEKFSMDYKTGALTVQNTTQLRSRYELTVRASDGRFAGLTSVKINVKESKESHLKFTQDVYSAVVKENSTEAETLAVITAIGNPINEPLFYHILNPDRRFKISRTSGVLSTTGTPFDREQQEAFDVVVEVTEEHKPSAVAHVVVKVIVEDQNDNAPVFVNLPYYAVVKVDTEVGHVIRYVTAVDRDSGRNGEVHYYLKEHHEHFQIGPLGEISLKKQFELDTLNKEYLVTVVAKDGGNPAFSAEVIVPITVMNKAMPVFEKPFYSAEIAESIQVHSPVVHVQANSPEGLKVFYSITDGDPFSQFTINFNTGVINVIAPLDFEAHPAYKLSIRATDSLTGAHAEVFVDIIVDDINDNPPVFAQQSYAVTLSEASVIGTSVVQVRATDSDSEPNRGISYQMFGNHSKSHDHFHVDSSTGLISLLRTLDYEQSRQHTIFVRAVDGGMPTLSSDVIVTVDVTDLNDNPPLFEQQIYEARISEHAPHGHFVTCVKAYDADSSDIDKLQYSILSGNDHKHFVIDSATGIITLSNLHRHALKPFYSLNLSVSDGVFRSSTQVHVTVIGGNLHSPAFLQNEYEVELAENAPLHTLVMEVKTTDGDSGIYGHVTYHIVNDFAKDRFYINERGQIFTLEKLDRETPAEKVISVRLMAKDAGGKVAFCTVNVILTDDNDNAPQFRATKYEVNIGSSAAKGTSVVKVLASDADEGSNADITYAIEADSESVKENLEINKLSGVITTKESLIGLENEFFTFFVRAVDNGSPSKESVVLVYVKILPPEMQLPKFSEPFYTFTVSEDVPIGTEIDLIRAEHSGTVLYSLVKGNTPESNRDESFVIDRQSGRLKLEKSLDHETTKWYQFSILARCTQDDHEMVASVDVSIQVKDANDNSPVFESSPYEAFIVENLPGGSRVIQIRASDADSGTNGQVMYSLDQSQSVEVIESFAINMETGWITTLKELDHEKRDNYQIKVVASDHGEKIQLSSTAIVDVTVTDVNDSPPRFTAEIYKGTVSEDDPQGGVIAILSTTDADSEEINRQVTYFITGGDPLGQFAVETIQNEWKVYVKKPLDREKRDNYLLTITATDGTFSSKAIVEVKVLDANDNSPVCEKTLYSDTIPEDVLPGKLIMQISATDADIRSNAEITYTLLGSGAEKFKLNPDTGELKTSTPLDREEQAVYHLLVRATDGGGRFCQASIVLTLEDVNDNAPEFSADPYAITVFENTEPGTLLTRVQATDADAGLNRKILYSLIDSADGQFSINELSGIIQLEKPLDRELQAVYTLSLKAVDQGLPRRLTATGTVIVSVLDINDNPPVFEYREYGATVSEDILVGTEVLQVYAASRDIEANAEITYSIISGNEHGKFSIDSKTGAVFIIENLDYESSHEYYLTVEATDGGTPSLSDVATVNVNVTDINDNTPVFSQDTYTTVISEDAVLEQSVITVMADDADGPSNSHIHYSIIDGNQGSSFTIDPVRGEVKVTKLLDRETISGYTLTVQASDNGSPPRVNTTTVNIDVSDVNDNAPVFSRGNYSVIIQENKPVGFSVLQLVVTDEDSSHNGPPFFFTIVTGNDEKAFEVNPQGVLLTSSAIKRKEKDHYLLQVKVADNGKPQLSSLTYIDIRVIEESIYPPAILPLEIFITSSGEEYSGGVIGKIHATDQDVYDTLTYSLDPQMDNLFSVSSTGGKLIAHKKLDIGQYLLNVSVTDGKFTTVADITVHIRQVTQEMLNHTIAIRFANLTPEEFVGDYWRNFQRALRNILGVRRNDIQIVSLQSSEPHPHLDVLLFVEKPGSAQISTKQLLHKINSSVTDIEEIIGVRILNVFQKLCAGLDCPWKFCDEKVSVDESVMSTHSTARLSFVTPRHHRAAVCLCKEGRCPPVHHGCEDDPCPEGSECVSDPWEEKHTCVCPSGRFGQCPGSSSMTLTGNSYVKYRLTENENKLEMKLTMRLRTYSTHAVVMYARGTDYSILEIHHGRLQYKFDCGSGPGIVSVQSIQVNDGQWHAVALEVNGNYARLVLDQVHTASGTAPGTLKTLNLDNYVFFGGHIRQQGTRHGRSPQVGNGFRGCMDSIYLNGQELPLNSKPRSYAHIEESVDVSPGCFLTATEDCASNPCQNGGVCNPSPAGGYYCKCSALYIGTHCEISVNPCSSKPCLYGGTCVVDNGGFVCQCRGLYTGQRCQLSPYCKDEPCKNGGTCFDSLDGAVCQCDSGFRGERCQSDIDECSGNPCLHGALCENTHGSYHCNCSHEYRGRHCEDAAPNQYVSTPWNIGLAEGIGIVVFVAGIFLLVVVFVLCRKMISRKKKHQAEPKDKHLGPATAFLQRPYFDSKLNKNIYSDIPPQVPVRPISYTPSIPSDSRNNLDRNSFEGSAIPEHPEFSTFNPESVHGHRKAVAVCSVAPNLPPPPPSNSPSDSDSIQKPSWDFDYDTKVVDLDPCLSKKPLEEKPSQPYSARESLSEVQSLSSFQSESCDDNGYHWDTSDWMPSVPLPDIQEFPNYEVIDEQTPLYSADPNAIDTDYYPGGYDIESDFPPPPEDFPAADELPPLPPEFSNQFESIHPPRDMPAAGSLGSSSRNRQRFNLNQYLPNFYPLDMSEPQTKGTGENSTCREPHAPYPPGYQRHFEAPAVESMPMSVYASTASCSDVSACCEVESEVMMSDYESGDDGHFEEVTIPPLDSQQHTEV
UniProt P50991, sequence (P50991 whole entry): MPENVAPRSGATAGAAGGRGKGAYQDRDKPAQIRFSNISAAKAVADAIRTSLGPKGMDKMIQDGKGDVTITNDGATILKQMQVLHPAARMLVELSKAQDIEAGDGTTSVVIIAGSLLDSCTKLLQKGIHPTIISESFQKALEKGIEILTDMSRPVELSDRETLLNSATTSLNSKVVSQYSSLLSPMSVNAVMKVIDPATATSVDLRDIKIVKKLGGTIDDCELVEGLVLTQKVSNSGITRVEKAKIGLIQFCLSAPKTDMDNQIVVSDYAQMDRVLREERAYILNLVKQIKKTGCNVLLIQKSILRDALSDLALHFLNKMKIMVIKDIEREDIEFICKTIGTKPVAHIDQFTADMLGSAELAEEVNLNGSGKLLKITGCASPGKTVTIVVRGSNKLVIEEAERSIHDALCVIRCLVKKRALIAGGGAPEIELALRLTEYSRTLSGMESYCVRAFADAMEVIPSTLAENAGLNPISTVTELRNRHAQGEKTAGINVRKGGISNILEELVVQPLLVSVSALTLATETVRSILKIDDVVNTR

Target | lysine labeling ratio R10:1
SPTAN1 (lysine site: K1023) (UniProt Q13813) | 9.87
RPS3A (lysine site: K167) (UniProt P61247) | 1.82 (active)
UniProt P61978 (lysine site: K198) | 1.88 (active)
UniProt Q6NZI2 (lysine site: K276) | 4.1
CCT8 (lysine site: K440) (UniProt P50990) | 2.29
FAT1 (lysine site: K978) (UniProt Q14517) | 0.71 (active)
UniProt Q15149 (lysine site: K1975) | 5.68
ENO1 (lysine site: K422) (UniProt P06733) | 2.65
CEP250 (lysine site: K1048) (UniProt Q9BV73) | 7.19
NUCB1 (lysine site: K177) (UniProt Q02818) | 1.71 (active)
TAGLN2 (lysine site: K154) (UniProt P37802) | 1.43 (active)
SLC3A2 (lysine site: K615) (UniProt P08195) | 3.54
TGFBR3 (lysine site: K314) (UniProt Q03167) | 1.51 (active)
CCT4 (lysine site: K531) (UniProt P50991) | 3.03
FSCN1 (lysine site: K43) (UniProt Q16658) | 1.7 (active)
UFC1 (lysine site: K33) (UniProt Q9Y3C8) | 3.81
UniProt P16144 (lysine site: K388) | 0.94 (active)
P4HB (lysine site: K309) (UniProt P07237) | 1.42 (active)
UniProt P05186 (lysine site: K74) | 6.22
SLC39A10 (lysine site: K317) (UniProt Q9ULF5) | 6.58

Target | lysine labeling ratio R10:1
SDC2 (lysine site: K141) (UniProt P34741) | 1.35 (active)
ITGA3 (lysine site: K897) (UniProt P26006) | 1.68 (active)
CYB5R3 (lysine site: K164) (UniProt P00387) | 1.79 (active)
FLNA (lysine site: K2473) (UniProt P21333) | 3.58
SEMA3C (lysine site: K495) (UniProt Q99985) | 2.53
LNPEP (lysine site: K923) (UniProt Q9UIQ6) | 5.14
ITGA6 (lysine site: K586) (UniProt P23229) | 12.8
YBX1 (lysine site: K264) (UniProt P67809) | 4.18
UniProt Q12884 (lysine site: K258) | 3.81
MYH9 (lysine site: K656) (UniProt P35579) | 2.88
MAP4 (lysine site: K959) (UniProt P27816) | 3.23
FAT1 (lysine site: K2553) (UniProt Q14517) | 2.67
ROBO1 (lysine site: K304) (UniProt Q9Y6N7) | 3.14
SDF4 (lysine site: K121) (UniProt Q9BRK5) | 1.36 (active)
HNRNPU (lysine site: K592) (UniProt Q00839) | 2.21
ACTN4 (lysine site: K592) (UniProt O43707) | 6.67
UniProt P35908 (lysine site: K580) | 5.72
SLC3A2 (lysine site: K300) (UniProt P08195) | 6.33
HSP90B1 (lysine site: K142) (UniProt P14625) | 2.93
CACNA2D1 (lysine site: K842) (UniProt P54289) | 4.24
